Results reported in the antibiotic and cytotoxicity screens of Wong et al. (2023).
About 500 (1.3%) of roughly 39,000 compounds were called active. This is one part of a sample in which actives are shown more often than they occur.

Test system: S. aureus RN4220
Assay: growth inhibition call (relative growth <= 0.2)
Settings: 50 µM

Growth inhibition call, inactive:
Cc1cc(C(=O)Nc2cccc3c2O[C@@H](CN(C)C(=O)NC(C)C)[C@H](C)CN([C@@H](C)CO)C3=O)n(C)n1
CC(C)NC(=O)Nc1ccc2c(c1)C(=O)N([C@H](C)CO)C[C@H](C)[C@@H](CN(C)C(=O)Nc1ccc(F)cc1)OCCCC[C@H](C)O2
CO[C@@H]1CN(C)C(=O)c2ccc(NS(C)(=O)=O)cc2OC[C@H](C)N(C(=O)C2CCCCC2)C[C@@H]1C
C[C@@H]1O[C@@H](O[C@H]2[C@@H](Oc3cc(O)c4c(c3)O[C@H](c3ccc(O)cc3)CC4=O)O[C@H](CO)[C@@H](O)[C@@H]2O)[C@H](O)[C@H](O)[C@H]1O
COc1ccccc1C#Cc1ccc2c(c1)O[C@@H](CN(C)C(C)=O)[C@H](C)CN([C@@H](C)CO)S2(=O)=O
CO[C@H]1CN(C)C(=O)c2cc(NC(=O)Nc3ccccc3)ccc2OC[C@H](C)N(C(=O)CN(C)C)C[C@@H]1C
C[C@@H]1CCCCO[C@@H](CN(C)Cc2ccc(Cl)c(Cl)c2)[C@H](C)CN([C@H](C)CO)C(=O)c2cc(NC(=O)C3CCCCC3)ccc2O1
C[C@H]1CCCCO[C@H](CN(C)C(=O)Nc2ccc(F)cc2)[C@@H](C)CN([C@@H](C)CO)C(=O)c2cc(NC(=O)Nc3cccc4ccccc34)ccc2O1
Cc1noc(C)c1NC(=O)Nc1cccc2c1O[C@H](CN(C)Cc1ccc(C(=O)Nc3ccccc3N)cc1)[C@@H](C)CN([C@H](C)CO)C2=O
C[C@@H]1CN([C@H](C)CO)C(=O)Cc2cc(NC(=O)CCCCCC(=O)Nc3ccccc3N)ccc2O[C@H]1CN(C)C(=O)Nc1ccc(F)cc1
CO[C@H](CN(C)C(=O)Nc1ccc(C(F)(F)F)cc1)[C@H](C)CN(Cc1ccccc1Cl)[C@@H](C)CO
COc1ccc(NC(=O)Nc2ccc3c(c2)C(=O)N([C@@H](C)CO)C[C@H](C)[C@@H](CN(C)S(=O)(=O)c2ccc(Cl)cc2)OCCCC[C@H](C)O3)cc1
COc1ccc(NC(=O)Nc2cccc3c2O[C@H](CN(C)S(C)(=O)=O)[C@H](C)CN([C@@H](C)CO)C3=O)cc1
Cc1ccc2sc(N(CCCN(C)C)C(=O)c3ccc(S(=O)(=O)N(C)Cc4ccccc4)cc3)nc2c1C
COc1ccc(S(=O)(=O)Nc2ccc3c(c2)C(=O)N([C@H](C)CO)C[C@H](C)[C@@H](CN(C)C(=O)CCC(F)(F)F)OCCCC[C@@H](C)O3)cc1
O=C(O)[C@H]1/C(=C/CO)O[C@@H]2CC(=O)N21
Cc1ccc(OC(=O)N(C)C[C@H]2OCc3ccccc3-c3ccccc3C(=O)N([C@@H](C)CO)C[C@@H]2C)cc1
C[C@@H]1CN([C@H](C)CO)C(=O)CCCn2nncc2CO[C@@H]1CN(C)C(=O)Nc1ccc(C(F)(F)F)cc1
CO[C@@H]1CN(C)C(=O)c2cc(NC(=O)CC(F)(F)F)ccc2OC[C@@H](C)N(C(=O)C2CCOCC2)C[C@@H]1C
C[C@@H](NS(=O)(=O)c1cccc(F)c1)C(=O)O
CCCCCCCCCCCCCCCC(=O)OC[C@H](NC(=O)C(Cl)Cl)[C@H](O)c1ccc([N+](=O)[O-])cc1
COc1ccc(NC(=O)Nc2ccc3c(c2)C(=O)N([C@@H](C)CO)C[C@@H](C)[C@@H](CN(C)Cc2ccc(C(F)(F)F)cc2)O3)cc1
C=CC1=C(C(=O)O)N2C(=O)C(NC(=O)C(=NOCC(=O)O)c3csc(N)n3)C2SC1 (centres undefined)
C[C@@H]1CN([C@@H](C)CO)C(=O)Cc2cc(NC(=O)c3ccncc3)ccc2O[C@H]1CN(C)S(=O)(=O)c1ccc(Cl)cc1
CNC[C@H]1Oc2ccc(NS(=O)(=O)c3cn(C)cn3)cc2CC(=O)N([C@H](C)CO)C[C@@H]1C
C[C@H]1CN([C@@H](C)CO)C(=O)c2cc(C#CC3(O)CCCC3)cnc2O[C@@H]1CN(C)S(C)(=O)=O
Cc1cn([C@H]2C[C@H](O)[C@@H](CO)O2)c(=O)[nH]c1=O
O=C(C[C@@H]1CC[C@@H]2[C@H](COC[C@H](O)CN2C(=O)Nc2ccc(Cl)cc2)O1)NCCc1ccncc1
C[C@H](CO)N1C[C@H](C)[C@H](CN(C)Cc2ccc(C(F)(F)F)cc2)Oc2ccc(NS(=O)(=O)c3ccc(Cl)cc3)cc2C1=O
Cc1noc(C)c1S(=O)(=O)Nc1ccc2c(c1)CC(=O)N([C@@H](C)CO)C[C@H](C)[C@H](CN(C)S(=O)(=O)c1cn(C)cn1)O2
O=C(O)c1ccccc1-c1ccco1
C[C@H](CO)N1C[C@H](C)[C@@H](CN(C)Cc2ccccc2)OCCCC[C@H](C)Oc2ccc(NC(=O)C3CCCCC3)cc2C1=O
C[C@@H]1CN([C@H](C)CO)C(=O)c2cc(NC(=O)Nc3cccc4ccccc34)ccc2O[C@H]1CN(C)S(=O)(=O)c1ccccc1
Cc1noc(C)c1NC(=O)Nc1ccc2c(c1)C(=O)N([C@@H](C)CO)C[C@H](C)[C@H](CN(C)C(=O)NC1CCCCC1)OCCCC[C@H](C)O2
CO[C@@H](CN(C)C(=O)Nc1ccc(C(F)(F)F)cc1)[C@H](C)CN(Cc1ccccc1Cl)[C@@H](C)CO
Cc1occc1CN
Cn1cnc(S(=O)(=O)N2C[C@@H](O)COC[C@@H]3O[C@H](CC(=O)NC4CCCC4)CC[C@H]32)c1
C[C@@H]1CN([C@@H](C)CO)C(=O)c2cc(NS(C)(=O)=O)ccc2O[C@@H]1CN(C)C(=O)Nc1ccc2c(c1)OCO2
COc1ccc(Nc2ccc(-c3ccncc3)s2)cc1Cl
C[C@@H]1CCCCO[C@H](CN(C)C(=O)Nc2ccc(C(F)(F)F)cc2)[C@H](C)CN([C@H](C)CO)C(=O)c2cc(NS(=O)(=O)c3cn(C)cn3)ccc2O1
CCCNC(=O)N1C[C@]2(CCN(CC2)S(=O)(=O)c2ccccc2)c2c(n(c3cc(ccc23)OC)C)[C@@H]1CO
NC[C@@H]1CCCO1
COc1ccc(C#Cc2ccc3c(c2)O[C@H](CN(C)C(=O)c2ccccn2)[C@H](C)CN([C@@H](C)CO)S3(=O)=O)cc1
C[C@H](CO)N1C[C@H](C)[C@@H](CN(C)Cc2ccc(Cl)c(Cl)c2)Oc2ccc(NC(=O)Nc3cccc4ccccc34)cc2C1=O
C[C@@H]1CN([C@@H](C)CO)C(=O)c2cc(NC(=O)c3ccncc3)ccc2O[C@@H](C)CCCCO[C@@H]1CN(C)S(=O)(=O)c1cn(C)cn1
CN1C(=O)c2cc(NS(=O)(=O)c3ccc(F)cc3)ccc2OC[C@H]2O[C@H](CC(=O)NCC(F)(F)F)CC[C@H]21
CS(=O)(=O)N1C[C@@H]2OCC[C@@H]2[C@H](C(=O)NCc2cccnc2)C1
C/C=C(/C)C(=O)O[C@H]1[C@@H](OC(C)=O)[C@@]2(CO)[C@@H](O)C[C@@]3(C)C(=CC[C@H]4[C@@]5(C)CC[C@@H](O[C@H]6O[C@H](C(=O)O)[C@@H](O[C@H]7O[C@@H](CO)[C@@H](O)[C@@H](O)[C@@H]7O)[C@@H](O)[C@@H]6O[C@H]6O[C@@H](CO)[C@@H](O)[C@@H](O)[C@@H]6O)[C@@](C)(CO)[C@@H]5CC[C@]43C)[C@@H]2CC1(C)C
C[C@@H]1CCCCO[C@@H](CN(C)CC2CCCCC2)[C@H](C)CN([C@@H](C)CO)C(=O)c2cc(NS(=O)(=O)c3cccs3)ccc2O1
COc1ccc(NC(=O)N(C)C[C@H]2Oc3c(NC(=O)c4cnccn4)cccc3C(=O)N([C@@H](C)CO)C[C@@H]2C)cc1
C[C@H](CO)N1C[C@H](C)[C@H](CN(C)S(=O)(=O)c2cn(C)cn2)Oc2ccc(NC(=O)Cc3cn(C)c4ccccc34)cc2C1=O
C[C@@H]1CN([C@H](C)CO)C(=O)c2cccc(NC(=O)c3nc4ccccc4s3)c2O[C@@H]1CN(C)Cc1ccc(Cl)c(Cl)c1
C=CCOC(=O)[C@H]1[C@@H]2C(=O)O[C@@H](c3ccccc3)[C@@H](c3ccccc3)N2[C@@H](c2ccc(OCCOC(=O)[C@@H]3C[C@@H]4C(=O)N[C@@H](CC(C)C)C(=O)N4[C@@H]3c3ccc(O)cc3)cc2)[C@]12C(=O)Nc1ccccc12
Cc1onc(-c2ccccc2)c1CN
C[C@@H]1CCCCO[C@@H](CN(C)S(=O)(=O)c2ccc(Cl)cc2)[C@H](C)CN([C@H](C)CO)C(=O)c2cc(NS(=O)(=O)c3ccccc3)ccc2O1
O=C(C[C@@H]1CC[C@H]2[C@@H](COC[C@H](O)CN2C(=O)Nc2cccc(F)c2)O1)NCc1ccccc1Cl
Nc1ncnc2c1ncn2[C@H]1O[C@@H](CO)[C@H](O)[C@@H]1O
Cc1cc(C(=O)Nc2cccc3c2O[C@H](CN(C)C(=O)Nc2ccc4c(c2)OCO4)[C@H](C)CN([C@H](C)CO)C3=O)n(C)n1
COCC#Cc1ccc2c(c1)O[C@H](CN(C)C(=O)c1ccccc1F)[C@H](C)CN([C@H](C)CO)S2(=O)=O

Growth inhibition call, active:
C[C@H](CO)N1C[C@H](C)[C@@H](CN(C)C(=O)Nc2ccc(C(F)(F)F)cc2)Oc2ccc(NC(=O)CCC(F)(F)F)cc2C1=O
O=C(N[C@@H](c1ccc(-c2ccccc2)cc1)c1cnccn1)C1CCN(CCOc2ccc(F)cc2)CC1
O=C(C[C@H]1CC[C@H]2[C@@H](COC[C@@H](O)CN2C(=O)Nc2ccc(C(F)(F)F)cc2)O1)NCCc1ccncc1
CO[C@@H]1[C@@H](O[C@@H]2O[C@H](C)[C@@H](O[C@H]3C[C@@](C)(O)[C@@H](O)[C@H](C)O3)[C@H](N(C)C)[C@H]2O)[C@@H](CC=O)C[C@@H](C)[C@@H](O[C@H]2CC[C@H](N(C)C)[C@@H](C)O2)/C=C/C=C/C[C@@H](C)OC(=O)C[C@H]1O
Cc1scc2c1N(C(=O)CN1CCN(C)CC1)c1ccccc1NC2=O.Cl
O=C(C[C@@H]1CC[C@H]2[C@@H](COC[C@H](O)CN2C(=O)Nc2cccc(Cl)c2)O1)NCCCN1CCOCC1
CN(C)C1CCN(C(=O)c2cnc(-c3noc4cc(-c5ccccc5C(F)(F)F)ccc34)s2)CC1
S=c1ccss1
COc1cccc2c1C(=O)c1c(O)c3c(c(O)c1C2=O)C[C@@](O)(C(=O)CO)C[C@@H]3O[C@H]1C[C@H](N)[C@@H](O)[C@H](C)O1
CC[C@H](C)[C@H](N)C1=N[C@H](C(=O)N[C@@H](CC(C)C)C(=O)N[C@@H]2CCC(=O)[O][Zn][O]C(=O)C[C@H]3NC(=O)[C@H](Cc4c[nH]cn4)NC(=O)[C@@H](Cc4ccccc4)NC(=O)[C@H]([C@@H](C)CC)NC(=O)[C@@H](CCCN)NC(=O)[C@H](CCCCNC(=O)[C@H](CC(N)=O)NC3=O)NC(=O)[C@H]([C@@H](C)CC)NC2=O)CS1
CC(C)(C)CC(C)(C)c1ccc(OCCOCC[N+](C)(C)Cc2ccccc2)cc1.[Cl-]
CC[C@H]1OC(=O)C[C@@H](O)[C@H](C)[C@@H](O[C@@H]2O[C@H](C)C[C@H](N(C)C)[C@H]2O)[C@@H](CC=O)C[C@@H](C)C(=O)/C=C/[C@]2(C)O[C@H]2[C@@H]1C
CC[C@H]1OC(=O)[C@H](C)[C@@H](O[C@H]2C[C@@](C)(OC)[C@@H](O)[C@H](C)O2)[C@H](C)[C@@H](O[C@@H]2O[C@H](C)C[C@H](N(C)C)[C@H]2O)[C@](C)(OC)C[C@@H](C)C(=O)[C@H](C)[C@@H](O)[C@]1(C)O
CCN(CC)C(=S)SSC(=S)N(CC)CC
Clc1ccc(C(Cn2ccnc2)OCc2ccsc2Cl)c(Cl)c1 (centres undefined)
CO[C@H](CN(C)C(=O)C1CCOCC1)[C@H](C)CN(C(=O)Nc1ccc(C(F)(F)F)cc1)[C@@H](C)CO
COc1ccc(C[C@@H](N)C(=O)N[C@@H]2[C@@H](O)[C@@H](n3cnc4c(N(C)C)ncnc43)O[C@@H]2CO)cc1
O=C(Nc1cc(Cl)cc(Cl)c1O)c1c(O)c(Cl)cc(Cl)c1Cl
CCCCc1oc2ccc(NS(C)(=O)=O)cc2c1C(=O)c1ccc(OCCCN(CCCC)CCCC)cc1
O=C1C=CC(=O)N1
